Data: ChEMBL document CHEMBL3433997, “St. Jude Leishmania screening dataset” (2016)

How the values were obtained:
Type in all cases: functional
[1] = target: Solute carrier family 2, facilitated glucose transporter member 1 (Homo sapiens) (UniProt P11166); experiment: ST_JUDE_LEISH: Cytotoxicity at 2uM final concentration against transgenic Leishmania Mexicana promastigotes LmGLUT1 that are glucose transport deficient and complemented with the human glucose transporter GLUT1. Activity is measured by DNA content using SYBR green in vitro
[2] = target: Hexose transporter 1 (Plasmodium falciparum) (UniProt O97467); experiment: ST_JUDE_LEISH: Cytotoxicity at 2uM final concentration against transgenic Leishmania Mexicana promastigotes LmPfHT that are glucose transport deficient and complemented with the Plasmodium falciparum hexose transporter. Activity is measured by DNA content using SYBR green in vitro
[3] = target: Glucose transporter (Leishmania mexicana) (UniProt O61059); experiment: ST_JUDE_LEISH: Cytotoxicity at 2uM final concentration against transgenic Leishmania Mexicana promastigotes LmGT2 that are glucose transport deficient and complemented with the L. Mexicana glucose transporter 2. Activity is measured by DNA content using SYBR green in vitro

Sequence of Solute carrier family 2, facilitated glucose transporter member 1 (Homo sapiens) (P11166 whole entry): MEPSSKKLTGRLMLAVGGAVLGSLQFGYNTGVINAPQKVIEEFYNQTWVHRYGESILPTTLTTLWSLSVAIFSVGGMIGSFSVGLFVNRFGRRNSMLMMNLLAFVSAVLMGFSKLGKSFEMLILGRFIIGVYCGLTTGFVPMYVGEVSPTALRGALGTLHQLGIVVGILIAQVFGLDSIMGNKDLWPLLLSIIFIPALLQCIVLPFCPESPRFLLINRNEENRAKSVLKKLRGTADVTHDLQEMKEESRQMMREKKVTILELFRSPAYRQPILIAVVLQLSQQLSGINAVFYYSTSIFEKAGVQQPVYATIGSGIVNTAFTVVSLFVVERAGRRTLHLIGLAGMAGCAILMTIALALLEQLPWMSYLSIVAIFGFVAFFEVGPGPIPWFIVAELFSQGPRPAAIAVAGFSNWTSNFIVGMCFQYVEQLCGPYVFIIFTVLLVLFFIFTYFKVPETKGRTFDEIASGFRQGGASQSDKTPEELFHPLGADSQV

| SMILES | inhibition [1] | inhibition [2] | inhibition [3] |
| --- | --- | --- | --- |
| CN(C)C(CNc1ncnc2cc(Cl)ccc12)Cc1ccccc1 (stereo not drawn) | 4.67% | 3.87% | 3.65% |
| CC(C)=C(C(=O)OCc1ccccc1)N1C(=O)[C@@H](NC(c2ccccc2)(c2ccccc2)c2ccccc2)[C@H]1[S+]([O-])CC(=O)OC(C)(C)C (stereo partly drawn) | 0.68% | -0.01% | 0.75% |
| COc1cc(Cc2cnc(N)nc2N)ccc1Oc1ccc(N)cc1 | 1.44% | 0.48% | 0.97% |
| CCCn1c(=N)c(C(=O)NCCc2ccccc2)cc2c(=O)n3cccc(C)c3nc21 | 5.16% | 7.01% | 2.32% |
| COC(=O)C(=C(C)C)N1C(=O)[C@@H](NC(=O)OCc2ccccc2)[C@H]1SS[C@@H]1[C@H](NC(=O)OCc2ccccc2)C(=O)N1C(C(=O)OC)=C(C)C | -2.06% | -0.42% | -1.05% |
| CC1CCN(CCNC(=O)c2ccc3c(=O)n(Cc4ccc(Cl)cc4)c(=S)[nH]c3c2)CC1 | 1.28% | 2.93% | 1.91% |
| O=C(/C=C/c1ccc(Cl)c(Cl)c1)NCCCCCN1CCC(NC(=O)Nc2ccc(Cl)cc2F)CC1 | 2.9% | 1.84% | 2.48% |
| COC(=O)c1c(C#N)c(OC)cc(O)c1CSC[C@@H](CN1CCCCC1)Nc1nc(-c2ccc([N+](=O)[O-])cc2)cs1 | -0.16% | -0.29% | 0.57% |
| O=C(Nc1ccccc1)c1ccc(-c2cc3ccncc3cc2OC2CCNCC2)s1 | -3.12% | 3.86% | -3.49% |
| CCCNCc1ccc(-c2ccc(CN(CCOC)C(=O)CC3CCCC3=O)cc2)nc1 (stereo not drawn) | 0.55% | 0.07% | -9.43% |
| Cc1ccc(F)cc1S(=O)(=O)NCC(C)c1ccc(NC(=O)Nc2cccc(F)c2)cc1 (stereo not drawn) | 0.16% | 1.6% | -0.29% |
| Oc1cccc2c1CC(NCc1ccccc1)CC2 (stereo not drawn) | 1.86% | 1.22% | 2.32% |
| Cc1cc(N2CCCC2)nc(Nc2ccc(NC(=O)Nc3ccccc3)cc2)n1 | 2.65% | 2.28% | 3.63% |
| Cn1cc(C2CCN(CCCCNC(=O)c3ccc(-c4ccc(C(F)(F)F)cc4)c(CO)c3)CC2)c2ccccc21 | 4.11% | 3.1% | 2.35% |
| Cc1cccc2nc(-c3ccc(-c4cccc(CNCCNC(=O)c5ccnn5C)c4)s3)[nH]c12 | 3.8% | 4.31% | 3.87% |
| CCNC(=O)c1cc(S(=O)(=O)N2CCN(c3ccccn3)CC2)cs1 | 0.14% | -0.21% | 2.62% |
